Cycloheximide cs: counter-screen for Shiga toxin inhibitors: cycloheximide protein synthesis inhibition. AID 2314. 12% of 300,000 active. cell reporter, cycloheximide protein synthesis inhibition counterscreen. max response, %; in the data active = max response mostly above about 13%, no sharp cut-off; inactive = mostly below about 14%; also: read at 38.3 µM for the half of the compounds with a filed dose; 0% is about no effect
Shiga inhibitor: blocks Shiga toxin action in Vero cells | Vero cells, Shiga toxin protein synthesis inhibition reporter | inhibition, % at 38.7 µM | 9.2% of 290,000 active; in the data active = inhibition mostly above about 28%, no sharp cut-off; inactive = mostly below about 43%; also: 0% is about no effect
Pf growth 48h: P. falciparum growth inhibition at 48 hours (one generation); Potency, µM (highest dose often 28.7 µM), for inactives: at the highest dose activity change, negative = inhibition, actives largely listed as inhibitors; P. falciparum luciferase growth in erythrocytes, 48 h; 5.9% of 310,000 active; AID 504832; also: potency is read from the fitted curve at half-maximal effect; % is scaled to controls: 0 for no effect and ±100 for the full control effect
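Here the parasites carry a stable luciferase gene and grow inside erythrocytes in Albumax-based RPMI medium with compound for one erythrocytic cycle. Activity is scored as loss of luminescent signal.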
Pf growth 96h: P. falciparum growth inhibition at 96 hours. P. falciparum luciferase reporter growth, 96 h. Potency, µM (highest dose often 28.7 µM), without a hit: top-dose activity change, negative = inhibition, actives largely listed as inhibitors. 6.9% of 320,000 active. AID 504834; also: potency is read from the fitted curve at half-maximal effect; % is scaled to controls: 0 for no effect and ±100 for the full control effect
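96 h incubation, 37 C, 5% CO2, of luciferase-reporter P. falciparum-infected RBCs (2% hematocrit, 0.05% parasitemia final) with test compounds; endpoint luminescence.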
AMA1 RON2 block: disrupts binding of P. falciparum AMA1 to RON2; AlphaScreen AMA1-biotinylated RON2 peptide binding; Potency, µM (doses to about 58.2 µM), for the others: at the highest dose activity change, negative = inhibition, usual class: inhibitors; 0.2% of 360,000 active; AID 720542;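 also: potency is read from the fitted curve at half-maximal effect; 0% = vehicle wells and -100% = peptide control; nearly all actives have a fitted effect of over 45% in size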
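AMA1 (3D7) with his tag at 25 nM final met compounds first, then biotinylated RON2 peptide at 25 nM; detection used donor plus acceptor beads, 10 µg/mL apiece, read by AlphaScreen after 30 min at room temperature.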
HCV inhibitor: blocks hepatitis C virus | 3.4% of 340,000 active | Potency, µM (highest dose often 41.8 µM), inactives show at the top dose activity change, negative = inhibition, hits mostly inhibitors | Huh7.5.1 HCVcc-Cre infection, luciferase reporter, 44 h; also: potency is read from the fitted curve at half-maximal effect; % is scaled to controls: 0 for no effect and ±100 for the full control effect
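Infectious HCV cell culture screen: compound-treated cells (1,000/well, pre-plated 4 h) are infected with HCVcc-Cre at roughly 0.5 moi and grown 44 h. Infection is quantified by luciferase signal after 15 min substrate incubation at room temperature.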
* marks the source's active call; other numbers are inactive results; [ ] = remark or other dose. This is a sample that favours compounds with a hit; in the whole collection about 21% have one here. Unless noted, calls follow the shape of the dose curve; as a rule, active = well fitted curve in the direction sought with a large enough effect; inconclusive = small, poorly fitted or top-dose-only effect, or another doubt; inactive = no such curve, though single readings can be large; an effect the other way counts as inactive or inconclusive.

What do the screens show for `O=C(CCS(=O)(=O)Cc1ccccc1)NCCc1ccccc1`?
Cycloheximide cs: -3.2; Shiga inhibitor: -5.1; Pf growth 48h: 9.0%; Pf growth 96h: -14.0%; AMA1 RON2 block: -2.2%; HCV inhibitor: 24.5%

Results for c1ccc2nc(-c3ccc(-n4ccnc4)cc3)ccc2c1 ?
Cycloheximide cs: 34.5*; Shiga inhibitor: 61.5*; Pf growth 48h: -69.9%; Pf growth 96h: -34.0%; AMA1 RON2 block: 0.0%; HCV inhibitor: inconclusive

How did CSc1ccccc1C(=O)N1CCC2(CC1)CC(=O)c1ccccc1O2 do in these assays?
Pf growth 48h: -11.7%; Pf growth 96h: -19.7%; AMA1 RON2 block: -1.9%; HCV inhibitor: -12.7%[8.37 µM]

What do the screens show for `O=C(CSc1n[nH]c(=O)n1Cc1ccco1)c1ccc2c(c1)OCCO2`?
Cycloheximide cs: 40.3*; Shiga inhibitor: 87.7*; Pf growth 48h: 20.6%; Pf growth 96h: 46.0%; AMA1 RON2 block: 23.4%; HCV inhibitor: -3.7%

How did COc1ccc2oc(C(=O)Nc3ccc(C)cn3)c(C)c2c1 do in these assays?
Pf growth 48h: 105.3%; Pf growth 96h: 89.4%; AMA1 RON2 block: -5.0%; HCV inhibitor: 3.8%

Results for CCOc1ccc(NC(=O)CSc2nnc(-c3ccccc3Cl)n2Cc2ccco2)cc1 ?
Cycloheximide cs: -0.8; Shiga inhibitor: -7.4; Pf growth 48h: inconclusive; Pf growth 96h: 0.0329µM*; AMA1 RON2 block: -7.7%; HCV inhibitor: inconclusive

Results for Cc1cc(-c2nnc(SCc3cccnc3)o2)no1 ?
Cycloheximide cs: 22.1; Shiga inhibitor: 19.7; Pf growth 48h: 25.2%; AMA1 RON2 block: 0.3%; HCV inhibitor: inconclusive

How did Cc1ccc(N2CCN(C(=O)C(=O)c3ccc4c(c3)OCO4)CC2)cc1 do in these assays?
AMA1 RON2 block: 3.5%

Results for O=C(NCc1ccccc1OC(F)(F)F)C1CCC(=O)N(C2CC2)C1 (stereo unspecified) ?
Cycloheximide cs: 1.1; Shiga inhibitor: -8.4; Pf growth 48h: 21.2%; Pf growth 96h: 11.7µM*; AMA1 RON2 block: 4.4%; HCV inhibitor: -3.8%

What do the screens show for `O=C(O)c1cccnc1C(=O)O`?
Pf growth 48h: 36.2%; Pf growth 96h: 5.6%; AMA1 RON2 block: -41.2%; HCV inhibitor: 0.708µM*

Results for CCc1ccc(S(=O)(=O)N2CCN(c3ncccn3)CC2)cc1 ?
Cycloheximide cs: 1.7; Shiga inhibitor: 6.7; Pf growth 48h: -1.2%; Pf growth 96h: inconclusive; AMA1 RON2 block: -4.4%; HCV inhibitor: -6.6%

Results for COc1cc(C(=O)Nc2ccncc2)c([N+](=O)[O-])cc1OC ?
Cycloheximide cs: 1.2; Shiga inhibitor: -4.8; Pf growth 48h: inconclusive; Pf growth 96h: inconclusive; AMA1 RON2 block: -6.4%; HCV inhibitor: -8.1%

Results for O=C(OCc1cccc(C(F)(F)F)c1)c1ccc[nH]c1=O ?
Cycloheximide cs: -2.1; Shiga inhibitor: -4.8; Pf growth 48h: 0.0%; Pf growth 96h: 2.4%; AMA1 RON2 block: -9.2%; HCV inhibitor: 13.8%

How did Cc1cc2c(Nc3cccc(O)c3)ncnc2s1 do in these assays?
Cycloheximide cs: 18.5*; Shiga inhibitor: 23.5; Pf growth 48h: 365.8%; Pf growth 96h: 9.4%; AMA1 RON2 block: -2.3%; HCV inhibitor: -22.4%

How did CCCCNC(=O)c1c(CSc2ccc(Cl)cc2)noc1C(=O)NCCC do in these assays?
Pf growth 48h: -95.2%; Pf growth 96h: inconclusive; AMA1 RON2 block: 16.5%; HCV inhibitor: inconclusive

How did Cc1cc(C)cc(N(CC(=O)NCc2ccccc2)C(=O)CCC(=O)Nc2ccccn2)c1 do in these assays?
Cycloheximide cs: -7.7; Shiga inhibitor: -7.0; Pf growth 48h: 2.08µM*; Pf growth 96h: 4.7%; AMA1 RON2 block: 7.3%; HCV inhibitor: inconclusive

Results for COc1ccc(C(=O)COC(=O)c2cc(S(=O)(=O)N3CCCCC3)ccc2N2CCOCC2)c(OC)c1 ?
Pf growth 48h: 9.28µM*; Pf growth 96h: 9.28µM*; AMA1 RON2 block: -5.3%; HCV inhibitor: inconclusive

What do the screens show for `CCOc1cc(/C=N/n2cnnc2)ccc1O`?
Cycloheximide cs: -1.5; Shiga inhibitor: -3.4; Pf growth 48h: 17.4%; Pf growth 96h: 14.6%; AMA1 RON2 block: -1.8%; HCV inhibitor: 4.4%

How did O=C(COc1ccc(F)cc1)Nc1nc2c(s1)CCCC2 do in these assays?
Cycloheximide cs: 37.6*; Shiga inhibitor: 70.5; Pf growth 48h: 37.6%; Pf growth 96h: inconclusive; AMA1 RON2 block: -5.1%; HCV inhibitor: -10.9%

What do the screens show for `COc1c(Cl)cc(Cl)cc1C(=O)Nc1ccc(CN2CCOCC2)cc1`?
Cycloheximide cs: 2.8; Shiga inhibitor: -1.3; Pf growth 48h: 21.1%; Pf growth 96h: 56.6%; AMA1 RON2 block: -2.2%; HCV inhibitor: -16.5%

What do the screens show for `CN(CC(=O)Nc1ccc(F)cc1)C(=O)CN1C(=O)NC2(CCCC2)C1=O`?
Pf growth 48h: 5.6%; Pf growth 96h: 12.5%; AMA1 RON2 block: -12.1%; HCV inhibitor: -0.4%

What do the screens show for `CCc1c(O)nc(SCC(=O)Nc2nc3ccccc3s2)n(-c2ccc(C)cc2)c1=O`?
Cycloheximide cs: 45.2*; Shiga inhibitor: 93.2*; Pf growth 48h: 94.6%; Pf growth 96h: 135.9%; AMA1 RON2 block: 22.5%; HCV inhibitor: 20.3%

Results for Cn1c(NC(=O)/C=C/c2ccccc2)cc(=O)n(C)c1=O ?
Cycloheximide cs: 33.7*; Shiga inhibitor: 31.0; Pf growth 48h: 94.1%; Pf growth 96h: 10.9%; AMA1 RON2 block: 1.8%; HCV inhibitor: inconclusive

How did CCCCCC(=O)Nc1ccc(N2CCOCC2)c(S(=O)(=O)Nc2ccc(OC)cc2)c1 do in these assays?
Pf growth 48h: 14.7µM*; Pf growth 96h: inconclusive; AMA1 RON2 block: 1.0%; HCV inhibitor: inconclusive

What do the screens show for `Cc1ccc(F)cc1C(=O)N1CCCC1(C)C(=O)NCC(C)C` (stereo unspecified)?
AMA1 RON2 block: -4.7%

How did Cc1nn(C)c(C(=O)NC(=S)Nc2ccccc2O)c1Cl do in these assays?
Cycloheximide cs: 10.5*; Shiga inhibitor: 19.0; Pf growth 48h: inconclusive; Pf growth 96h: inconclusive; AMA1 RON2 block: 93.7%; HCV inhibitor: 8.2%

How did CSCCC(NC(=O)C12CC3CC(CC(C3)C1)C2)C(=O)OCC(=O)c1ccc(C)cc1 (stereo unspecified) do in these assays?
Cycloheximide cs: -2.0; Shiga inhibitor: -9.4; Pf growth 48h: -4.5%; Pf growth 96h: 0.329µM*; AMA1 RON2 block: 0.0%; HCV inhibitor: 29.2%

What do the screens show for `CN1CCc2c(sc(NC(=O)c3cc(Cl)sc3Cl)c2C(N)=O)C1`?
Cycloheximide cs: 25.4*; Shiga inhibitor: 30.2*; Pf growth 48h: inconclusive; Pf growth 96h: inconclusive; AMA1 RON2 block: 8.2%; HCV inhibitor: 12.6µM*

Bioassay records: PubChem, National Center for Advancing Translational Sciences (NCATS)
